In PubChem BioAssay (NCI):
This is part of a sample that, as a whole, favours compounds with a hit. Of some 83,000 tested, about 20% had one in any assay.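 Assay: single dose, 48 h. Readout: percent growth (0 = no net growth; negative = cell death). Active: <10.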 The source made the active and inactive calls.

Key:
Experiment in all cases: NCI-60 one-dose screen, 48 h (100 = growth as untreated, 0 = no growth, -100 = all killed)
Settings in all cases: 10 µM unless noted
[1] = tested on: SR leukemia
[2] = tested on: RPMI-8226 leukemia
[3] = tested on: OVCAR-8 ovarian
[4] = tested on: OVCAR-5 ovarian
[5] = tested on: OVCAR-4 ovarian
[6] = tested on: SK-OV-3 ovarian
[7] = tested on: IGROV1 ovarian
[8] = tested on: OVCAR-3 ovarian
[9] = tested on: HS 578T breast
[10] = tested on: NCI/ADR-RES ovarian

Measured: growth

Fc1ccc(F)c(CNc2nc(SCCN3CCOCC3)nc3c2cnn3CC(Cl)c2ccc(Br)cc2)c1 (stereo not given)
inactive: [3] 31.9% | [4] 63% | [5] 23.2% | [6] 47% | [7] 45.6% | [8] 45.2%
active: [1] 0.635% | [2] 2.73%

C#CCCCNCCNc1ccnc2cc(Cl)ccc12
inactive: [2] 47.9% | [3] 79.6% | [4] 64.3% | [5] 89.8% | [6] 103% | [7] 84.6% | [8] 85.8% | [9] 91.8%
active: [1] 2.22%

COc1ccc(N=Nc2c(N)nn3c(-c4ccc(F)cc4)ccnc23)cc1
inactive: [2] 95.5% | [3] 73.1% | [4] 80% | [5] 26.1% | [6] 113% | [7] 99.9% | [8] 79.6% | [9] 107%
active: [1] 3.18%

CC1CCc2c(sc3nc(SCC(=O)c4cccc(Br)c4)n(-c4ccccc4)c(=O)c23)C1 (stereo not given)
inactive: [1] 22.3% | [2] 58.8% | [3] 19.2% | [4] 47.8% | [5] 30.6% | [6] 58% | [7] 33.7% | [8] 55.7% | [9] 57.7%

Clc1ccc(-c2nc3ccc(-c4nnc(SCc5ccccc5)o4)cc3[nH]2)cc1
active: [3] 8.94% | [5] 3.57% | [8] -1.55%
inactive: [1] 23.3% | [2] 27.7% | [4] 32.4% | [6] 83.1% | [7] 27.1% | [9] 48.7%

COc1ccc(-c2cc(C(=O)N=Nc3c(O)[nH]c4ccc(Cl)cc34)c3ccccc3n2)cc1OC
inactive: [1] 103% | [2] 119% | [3] 110% | [4] 104% | [5] 116% | [6] 154% | [7] 93% | [8] 118% | [9] 110%

COc1ccccc1NC(=O)c1ccc(NC(=O)CCl)s1
inactive: [5] 65.2% | [9] 18.3%
active: [1] 2.06% | [2] -37.4% | [3] -61% | [4] 2.87% | [6] -4.26% | [7] -63.9% | [8] 1.97%

NS(=O)(=O)c1ccc(N2N=C(c3ccc(NC(=O)Nc4ccccc4)cc3)CC2c2ccc(Br)cc2)cc1 (stereo not given)
inactive: [1] 13%
active: [2] 4.09% | [3] -32.7% | [4] -98.2% | [5] -85.2% | [6] -61.7% | [7] -86.7% | [8] -29.7% | [9] -24.5%

Cc1ccc2nc(SCc3ccccc3F)n(-c3ccccc3)c(=O)c2c1
inactive: [1] 109% | [2] 93.4% | [3] 100% | [4] 116% | [5] 98.9% | [6] 118% | [7] 105% | [8] 115% | [9] 96.3% | [10] 89%

CCC(=O)c1cc(C(=O)OC)c2ccc3c4ccccc4ccc3n12
inactive: [1] 68.3% | [2] 84.9% | [3] 71.5% | [4] 73.8% | [6] 122% | [7] 70.2% | [8] 67.5% | [9] 63.3% | [10] 76.6%
active: [5] 1.22%

Cc1ccc(C(C(=O)NC2CCCCC2)N(Cc2ccccc2Cl)C(=O)c2ccc(CN3CCOCC3)o2)o1 (stereo not given)
inactive: [1] 103% | [2] 80.4% | [3] 104% | [4] 99.8% | [5] 96.8% | [6] 112% | [7] 92.5% | [8] 110% | [9] 86% | [10] 87.5%

Cc1[nH]nc2ccc3nc(-c4cn[nH]c4C(F)(F)F)c4c(c3c12)CCCC4
inactive: [1] 16.6% | [5] 29.6% | [10] 19.8%
active: [2] 1.04% | [3] 4.15% | [4] 3.15% | [6] -54.2% | [7] -42.4% | [8] -15% | [9] -28.6%

COc1ccc2c(c1)C(=O)N(C)C2C1c2c(cc3c(c2OC)OCO3)CCN1C (stereo not given)
active: [8] 9.03%
inactive: [1] 18.8% | [2] 73.8% | [3] 78.1% | [4] 67.2% | [5] 69.4% | [6] 64% | [7] 43.2% | [9] 48.4% | [10] 27.9%

CCN1CCN(Cc2ccc(C(=O)Nc3cccc(Nc4ccc5c(OC)cccc5n4)c3)cc2C(F)(F)F)CC1
active: [1] -35.1% | [2] -34.8% | [3] -66.1% | [4] -91.9% | [5] -53.1% | [6] -8.33% | [7] -83.6% | [8] 4.54% | [9] -16.4% | [10] -81%

CCCCCCCCCCCCCCCCCC(=O)Nc1ccc(OC)cc1
inactive: [1] 97.7% | [2] 99.6% | [3] 112% | [4] 114% | [5] 113% | [6] 115% | [7] 103% | [8] 119% | [9] 101% | [10] 101%

CN(C)c1nc(NCCNS(=O)(=O)c2ccc(C3=Nc4c(N)nc(N)nc4NC(c4ccc(C(F)(F)F)cc4)C3)cc2)nc(N2CCOCC2)n1 (stereo not given)
active: [1] 3.12%
inactive: [2] 34.8% | [3] 43.2% | [4] 78% | [5] 58% | [6] 55.8% | [7] 45.7% | [8] 58.2% | [9] 40.7% | [10] 91.8%

COc1ccc(NC(=O)NN2C(=O)c3ccccc3N(C)C2c2ccc(OC)cc2)cc1 (stereo not given)
inactive: [1] 88.4% | [2] 99.1% | [3] 103% | [4] 107% | [5] 96.7% | [6] 101% | [7] 108% | [8] 89.8% | [9] 101% | [10] 92.2%

Cc1nc(Nc2ccccn2)sc1C1=NNC(c2ccccc2F)C1 (stereo not given)
inactive: [1] 12.4% | [2] 30.4% | [3] 68% | [4] 82.8% | [5] 74.8% | [6] 98.3% | [7] 64.2% | [8] 24.8% | [9] 87.6% | [10] 20.9%

CCCN(CCC)S(=O)(=O)c1ccc(C(=O)O)cc1.CCCN(CCC)S(=O)(=O)c1ccc(C(=O)O)cc1.[Cl][Pt+2][Cl].[NH2-].[NH2-]
active: [1] 3.39% | [7] 7.54% | [8] 0.454%
inactive: [2] 12.3% | [3] 39.7% | [4] 24.5% | [5] 35.4% | [6] 18.8% | [9] 80.8% | [10] 101%

Cc1ccc(N=Nc2c(N)nn3c(-c4cc5cc(Br)ccc5oc4=O)ccnc23)cc1
inactive: [1] 50.2% | [2] 93.5% | [3] 54% | [4] 54.8% | [5] 102% | [6] 98.6% | [7] 45.2% | [8] 108% | [9] 69.4% | [10] 29%

O=C(NN1C(=O)/C(=C/C=C/c2ccc([N+](=O)[O-])o2)SC1=S)c1ccc(O)cc1
active: [1] -7.52% | [2] -26.1% | [3] -70.9% | [4] -98.7% | [5] -99.8% | [6] -98.9% | [7] -95.6% | [8] -88.6% | [9] -1.61%

O=C1Nc2cc(-c3ccc(NS(=O)(=O)c4ccc(F)c(Cl)c4)cc3)ccc2/C1=C/c1ccc[nH]1
active: [1] 6.77%
inactive: [2] 21.4% | [3] 34.9% | [4] 19.7% | [5] 26.4% | [6] 39.6% | [7] 45.9% | [8] 56.9% | [9] 45.6% | [10] 29.7%

Cc1ccc(Nc2nnc(-c3c[nH]c4ccccc34)o2)c(C)c1
inactive: [4] 16.3% | [5] 71.9% | [6] 16.2% | [7] 12.2% | [8] 12.3% | [9] 30.9%
active: [1] 6.21% | [2] -7.61% | [3] -12.1% | [10] -29.2%

NS(=O)(=O)c1ccc(Nc2nc(SCC(=O)c3ccc(F)cc3)nc3ccccc23)cc1
inactive: [1] 19.6% | [2] 30.6% | [3] 52.9% | [4] 78.1% | [5] 37.3% | [6] 67.3% | [7] 46.4% | [8] 47.1% | [9] 53.1% | [10] 28.7%

CN(C(=O)CN1C(=O)/C(=C/c2ccco2)SC1=S)C1CCS(=O)(=O)C1 (stereo not given)
inactive: [1] 84.8% | [2] 98% | [3] 96% | [4] 111% | [5] 106% | [6] 91.3% | [7] 116% | [8] 99.9% | [9] 111% | [10] 96.4%

COC(=O)c1cc(C(=O)C(Br)Br)n2c1ccc1c3ccccc3ccc12
inactive: [1] 13.6% | [2] 54.6% | [3] 38.6% | [4] 64.4% | [5] 48.8% | [6] 75.4% | [7] 32.1% | [8] 77% | [9] 44.3% | [10] 70.3%

CN1CCN(C(=O)CCN(C(=O)Oc2cc3c(c4ccccc24)[C@H](CCl)CN3C(=O)c2cc3cc(OCCCN4CCC4)ccc3[nH]2)[C@H]2CCSSC2)CC1
active: [1] -17.2% | [2] -39.8% | [3] -64.4% | [4] -88.8% | [5] -30.2% | [6] -12.4% | [7] -51.5% | [8] -71.7% | [9] -9.25% | [10] -46.7%
